# High-throughput results: PubChem BioAssay, National Center for Advancing Translational Sciences (NCATS)
# Shown are actives, neighbours in structure and some others; about 0.9% of the full set was active somewhere.
# RXFP1 antag: blocks the human relaxin receptor RXFP1; activity change, negative = inhibition, % at 57.5 µM; Q9HBX9; 350,000 tested, 0.59% active; HEK293-RXFP1, relaxin-stimulated cAMP HTRF, 30 min; hits give low values;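 active = activity change of -60% or lower, but not beyond a set lower limit; inconclusive = change between -60% and -40%, or beyond the set limit; inactive = change above -40%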
# Target sequence (Q9HBX9 whole entry, looked up): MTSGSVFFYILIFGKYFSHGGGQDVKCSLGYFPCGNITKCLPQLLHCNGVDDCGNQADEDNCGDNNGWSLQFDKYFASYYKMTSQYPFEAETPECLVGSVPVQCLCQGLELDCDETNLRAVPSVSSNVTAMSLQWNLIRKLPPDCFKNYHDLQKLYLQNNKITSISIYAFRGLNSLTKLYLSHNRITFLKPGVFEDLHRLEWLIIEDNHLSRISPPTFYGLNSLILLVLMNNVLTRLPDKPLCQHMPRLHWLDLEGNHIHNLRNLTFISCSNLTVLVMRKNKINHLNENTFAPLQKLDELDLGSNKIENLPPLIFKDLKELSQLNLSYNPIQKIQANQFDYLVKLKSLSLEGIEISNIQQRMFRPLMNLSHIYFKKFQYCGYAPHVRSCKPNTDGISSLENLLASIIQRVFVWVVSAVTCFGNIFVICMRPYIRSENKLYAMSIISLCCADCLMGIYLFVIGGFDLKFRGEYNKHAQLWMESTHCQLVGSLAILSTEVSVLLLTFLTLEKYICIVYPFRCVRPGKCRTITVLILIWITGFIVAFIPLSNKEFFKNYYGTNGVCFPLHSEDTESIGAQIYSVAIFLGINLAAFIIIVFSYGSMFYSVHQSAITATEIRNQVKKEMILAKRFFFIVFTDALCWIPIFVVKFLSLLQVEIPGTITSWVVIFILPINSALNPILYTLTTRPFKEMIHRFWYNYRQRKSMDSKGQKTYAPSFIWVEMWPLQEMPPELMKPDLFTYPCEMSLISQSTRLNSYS
# gsp antag: antagonizes gsp, the McCune-Albright syndrome mutation; gsp-mutant cells, cAMP HTRF, 30 min; Potency, µM (titrated, usually from 76.9 µM), hits mostly inhibitors; 340,000 tested, 0.4% active; calls by dose curve; cell line not stated here;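 note: intracellular cAMP measured with PDE inhibitor Ro 20-1724 present during compound exposure; nearly all actives have a fitted effect of over 65% in size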
#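 Measurement of cellular cAMP by homogeneous time-resolved fluorescence following a 30 min compound exposure at 37C. The PDE inhibitor […] was present throughout; the assay buffer was DPBS with 0.05% BSA and 0.005% Tween 20.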
# gsp ag: activates gsp, the McCune-Albright syndrome mutation; Potency, µM (series often up to 76.9 µM), actives largely listed as activators; 340,000 tested, 0.13% active; gsp mutant cells, cAMP HTRF, 30 min; active = well fitted activation curve with a large enough effect; inconclusive = small, poorly fitted or top-dose-only effect, or another doubt; inactive = no such curve, though single readings can be large or run the other way; cell line not stated here;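 note: phosphodiesterase inhibitor Ro 20-1724 added with compounds to block cAMP breakdown; nearly all actives have a fitted effect of over 60% in size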
#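 Cells stably selected in G418 were plated at 2000/well, grown 16-24 hr, then given compounds in DMSO with the PDE inhibitor […] (300 uM solution added) for 30 min at 37C; cAMP was read by HTRF.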
# RXFP1 agonist: agonists of human relaxin receptor RXFP1; HEK293T-RXFP1 cAMP TR-FRET, 30 min; response scale: percent of porcine relaxin response, buffer zero; 370,000 tested, 0.3% active; Potency, µM (top dose mostly 57.5 µM), usual class: activators; Q9HBX9; AID 2676; active = well fitted activation curve with a large enough effect; inconclusive = small, poorly fitted or top-dose-only effect; note: nearly all actives have a fitted effect of over 60% in size
#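 HEK293 cells stably expressing RXFP1, treated 30 min at 37C with compounds plus PDE4 inhibitor Ro 20174; cAMP measured by HTRF TR-FRET. Normalized to buffer and 29 nM porcine relaxin; EC50 by Hill fit.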
# Numbers stand for hits; i = inactive; ? = inconclusive; nt = no result given; [ ] = remark or other dose.
SMILES,RXFP1 antag,gsp antag,gsp ag,RXFP1 agonist
C[n+]1c(-c2ccccc2)c2cc(N)ccc2c2ccc(N)cc21,nt,35µM,nt,i
COC(=O)C1=C(c2ccc3ccccc3c2)C[C@@H]2CC[C@H]1N2C,nt,i,?,i
COc1ccc(OC)c(CCNCc2c(C(=O)O)c(C)n(Cc3ccc(F)cc3Cl)c2C)c1,-63,nt,nt,i
CN(N=Cc1ccc([N+](=O)[O-])cc1)c1ccccn1,i,nt,i,nt
O=C(Nc1ccc(Br)cc1)c1cc(Br)cc(Br)c1O,-81,nt,nt,nt
O=C(Nc1ccc(Br)cc1C(=O)c1ccccc1)c1ccccc1,i,nt,nt,i
CCO[C@H]1O[C@@H]2OC3(C)CC[C@H]4[C@H](C)CC[C@@H]([C@H]1C)[C@@]24OO3,i,nt,nt,nt
O=c1[nH]c(=S)[nH]c(O)c1N=Nc1ccc2c(c1)OCCO2,-95,i,i[15.4 µM],i
Nc1ccc2ccc3cccc[n+]3c2c1,i,i,?,?
